# Where “and” joins values, the source holds several entries; their conditions need not be identical. Equal entries are not always repeated. Results filed as inconclusive are left out. Where a call stands in place of a potency, no number is given. Where a structure was tested more than once in an assay, its records may differ in their call. Unmarked numbers belong to inactive results. Calls of active or inactive are those of the source. The call rests on the fitted dose curve; in most records, active means well fitted curve in the direction sought with a large enough effect; inconclusive means small, poorly fitted or top-dose-only effect, or another doubt; inactive means no such curve, though single readings can be large; an effect the other way counts as inactive or inconclusive.
# What was measured:
# CRL-7250 [1] = test: Cytotoxic Profiling of Annotated Libraries Using Quantitative High-Throughput Screening (AID 1296008); conditions: Five cell lines viability, CellTiter-Glo ATP luminescence, 48-72 h; max response: stronger effect = lower value; further: nearly all actives have a fitted effect of over 60% in size; further: potency means the concentration at half of the fitted maximal effect
# How it was run: (§1)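 Cells exposed to compounds for 48 or 72 hr at 37 degrees Celsius. Viability read as ATP-coupled luminescence with CellTiter-Glo after 10 min at room temperature.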
# HEK293 = test: as above; conditions: Five cell lines viability, CellTiter-Glo ATP luminescence, 48-72 h; max response: stronger effect = lower value
# How it was run: as §1
# HaCat [2] = test: as above; conditions: Five cell lines viability, CellTiter-Glo ATP luminescence, 48-72 h; max response: stronger effect = lower value
# How it was run: as §1
# KB-3-1 = test: as above; conditions: Five cell lines viability, CellTiter-Glo ATP luminescence, 48-72 h; max response: stronger effect = lower value
# How it was run: as §1
# NIH3T3 [3] = test: as above; conditions: Five cell lines viability, CellTiter-Glo ATP luminescence, 48-72 h; max response: stronger effect = lower value
# How it was run: as §1
# HACAT [4] = test: qHTS assay to identify novel small-molecules to repurpose for Merkel cell carcinoma treatment (AID 1296009); conditions: MCC and control cell lines, CellTiter-Glo viability, 72 h; at 44.8 µM (top of the series) unless noted; further: nearly all actives have a fitted effect of over 60% in size
# How it was run: (§2)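 Cells were incubated with compound for 72 hr at 37 degree celsius before CellTiter-Glo addition. Luminescence was normalized with no-cell wells as full cytotoxicity and DMSO as baseline.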
# MCC-13 = test: as above; conditions: MCC and control cell lines, CellTiter-Glo viability, 72 h; series mostly up to 46 µM
# How it was run: as §2
# MKL-1 = test: as above; conditions: MCC and control cell lines, CellTiter-Glo viability, 72 h; series mostly up to 46 µM
# How it was run: as §2
# MKL-2 = test: as above; conditions: MCC and control cell lines, CellTiter-Glo viability, 72 h; series mostly up to 46 µM
# How it was run: as §2
# UISO = test: as above; conditions: MCC and control cell lines, CellTiter-Glo viability, 72 h; series mostly up to 46 µM
# How it was run: as §2
# WaGa = test: as above; conditions: MCC and control cell lines, CellTiter-Glo viability, 72 h; series mostly up to 46 µM
# How it was run: as §2
# MCC-26 = test: as above; conditions: MCC and control cell lines, CellTiter-Glo viability, 72 h; series mostly up to 46 µM
# How it was run: as §2
# NIH3T3 [5] = test: as above; conditions: MCC and control cell lines, CellTiter-Glo viability, 72 h; at 44.8 µM (top of the series) unless noted
# How it was run: as §2
# C33A = test: Primary qHTS to identify gynecologic anti-cancer compounds using libraries of approved drugs and bioactive compounds (AID 1345084); conditions: Gynecologic cancer cell panel viability, ATPlite luminescence, 48 h; series mostly up to 57.5 µM; further: nearly all actives have a fitted effect of over 55% in size
# How it was run: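 Five-concentration response, 48 h; readout is ATP-driven luciferase luminescence.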
# HEK293T = test: qHTS assay to identify novel small-molecules to repurpose for Merkel cell carcinoma treatment (AID 1296009); conditions: MCC and control cell lines, CellTiter-Glo viability, 72 h; at 44.8 µM (top of the series) unless noted; further: nearly all actives have a fitted effect of over 60% in size
# How it was run: as §2
# TAB113 = test: qHTS profiling for inhibitors of Plasmodium falciparum proliferation (AID 504749); further: nearly all actives have a fitted effect of over 60% in size; further: potency means the concentration at half of the fitted maximal effect; conditions: P. falciparum in erythrocytes, SYBR Green DNA, 72 h; series mostly up to 28.7 µM
# How it was run: (§3)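 Readout was DNA-dye fluorescence from lysed cultures, ex 485/em 535 nm. Parasitized red cells had grown 72 h with compound; data scaled between 0.29 uM artemisinin and DMSO wells and corrected using vehicle-only plates.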
# W2 = test: as above; conditions: P. falciparum in erythrocytes, SYBR Green DNA, 72 h; series mostly up to 28.7 µM
# How it was run: as §3
# CRL-7250 [6] = test: qHTS assay to identify novel small-molecules to repurpose for Merkel cell carcinoma treatment (AID 1296009); conditions: MCC and control cell lines, CellTiter-Glo viability, 72 h; at 44.8 µM (top of the series) unless noted; further: nearly all actives have a fitted effect of over 60% in size
# How it was run: as §2
# TAB109 = test: qHTS profiling for inhibitors of Plasmodium falciparum proliferation (AID 504749); further: nearly all actives have a fitted effect of over 60% in size; further: potency means the concentration at half of the fitted maximal effect; conditions: P. falciparum in erythrocytes, SYBR Green DNA, 72 h; series mostly up to 28.7 µM
# How it was run: as §3
# TAB165 = test: as above; conditions: P. falciparum in erythrocytes, SYBR Green DNA, 72 h; series mostly up to 28.7 µM
# How it was run: as §3
smiles,measurement,setting,value
CCOC(=O)c1c(C(C#N)=CN)c2ccc(Cl)c(Cl)c2n1C,max response,CRL-7250 [1],3.66%
same,max response,HEK293,-12.5%
same,outcome,HaCat [2],inactive
same,max response,KB-3-1,-3.02%
same,max response,NIH3T3 [3],2.89%
same,outcome,HACAT [4],inactive
same,Potency,MCC-13,inactive
same,Potency,MKL-1,inactive
same,Potency,MKL-2,inactive
same,Potency,UISO,inactive
same,Potency,WaGa,inactive
O=C(Oc1ccc([N+](=O)[O-])cc1)N1CCC(C(O)(c2ccc3c(c2)OCO3)c2ccc3c(c2)OCO3)CC1,Potency,CRL-7250 [1],13.2 µM (active)
same,max response,HEK293,-16.1%
same,max response,HaCat [2],-5.43%
same,outcome,HaCat [2],inactive
same,max response,KB-3-1,5.68% and 6.78%
same,outcome,NIH3T3 [3],inactive
same,outcome,HACAT [4],inactive
same,Potency,MCC-13,inactive
same,Potency,MCC-26,inactive
same,Potency,MKL-1,inactive
same,Potency,MKL-2,inactive
same,outcome,NIH3T3 [5],inactive
same,Potency,UISO,inactive
same,Potency,WaGa,inactive
same,Potency,C33A,inactive
c1cc2c(cc1[C@H]1OC[C@H]3[C@H]1CO[C@H]3c1ccc3c(c1)OCO3)OCO2,max response,CRL-7250 [1],-11.7%
same,outcome,HEK293,inactive
same,outcome,HaCat [2],inactive
same,max response,KB-3-1,6.13%
same,outcome,NIH3T3 [3],inactive
same,outcome,HACAT [4],inactive
same,outcome,HEK293T,inactive
same,Potency,MCC-13,inactive
same,Potency,MKL-1,inactive
same,Potency,MKL-2,inactive
same,outcome,NIH3T3 [5],inactive
same,Potency,UISO,inactive
same,Potency,WaGa,inactive
CC[N+]1(CCOC(=O)C(O)(c2ccccc2)c2ccccc2)CCCCC1,Potency,TAB113,inactive
same,Potency,W2,inactive
same,max response,CRL-7250 [1],-4.52%
same,outcome,HEK293,inactive
same,outcome,HaCat [2],inactive
same,max response,KB-3-1,1.27%
same,outcome,NIH3T3 [3],inactive
same,outcome,HACAT [4],inactive
same,outcome,HEK293T,inactive
same,Potency,MCC-13,inactive
same,Potency,MCC-26,inactive
same,Potency,MKL-1,inactive
same,Potency,MKL-2,inactive
same,outcome,NIH3T3 [5],inactive
same,Potency,UISO,inactive
same,Potency,WaGa,inactive
same,Potency,C33A,inactive
O=c1[nH]c2ccccc2n1C1CCN(Cc2ccc(-c3[nH]c4cc5ncnc5cc4nc3-c3ccccc3)cc2)CC1,outcome,CRL-7250 [1],inactive
same,Potency,HEK293,18.7 µM (active)
same,max response,HaCat [2],0.8%
same,outcome,KB-3-1,inactive
same,max response,NIH3T3 [3],-3.31%
same,outcome,CRL-7250 [6],inactive
same,Potency,MCC-13,inactive
same,Potency,MKL-1,inactive
same,Potency,MKL-2,inactive
same,Potency,UISO,inactive
same,Potency,WaGa,inactive
O=[N+]([O-])c1c(Cl)c(Cl)cc(Cl)c1Cl,max response,CRL-7250 [1],-4.27%
same,max response,HEK293,4.07%
same,outcome,HaCat [2],inactive
same,max response,KB-3-1,-18.1%
same,outcome,NIH3T3 [3],inactive
same,outcome,HACAT [4],inactive [at 92 µM]
same,Potency,MCC-13,inactive
same,Potency,MCC-26,inactive
same,Potency,MKL-1,inactive
same,Potency,MKL-2,inactive
same,outcome,NIH3T3 [5],inactive [at 92 µM]
same,Potency,UISO,inactive
same,Potency,WaGa,inactive
same,Potency,C33A,inactive
CC(C)N[C@@H]1CCn2c(=O)[nH]c3cccc(c32)[C@@H]1O,outcome,CRL-7250 [1],inactive
same,max response,HEK293,2.71%
same,max response,HaCat [2],-2.4%
same,max response,KB-3-1,6.91%
same,max response,NIH3T3 [3],-1.8%
same,outcome,CRL-7250 [6],inactive
same,Potency,MCC-13,inactive
same,Potency,MCC-26,inactive
same,Potency,UISO,inactive
COC(=O)[C@@H](N)CCCN=C(N)N[N+](=O)[O-],Potency,TAB109,inactive
same,Potency,TAB113,inactive
same,Potency,TAB165,inactive
same,Potency,W2,inactive
same,outcome,CRL-7250 [1],inactive
same,max response,HEK293,0.845%
same,max response,HaCat [2],-4.22%
same,max response,KB-3-1,9.25%
same,max response,NIH3T3 [3],1.58%
same,outcome,CRL-7250 [6],inactive
same,Potency,MCC-13,inactive
same,Potency,MCC-26,inactive
same,Potency,MKL-1,inactive
same,Potency,MKL-2,inactive
same,Potency,UISO,inactive
same,Potency,WaGa,inactive
CC1=NN=C(c2ccc(N)cc2)c2cc3c(cc2C1)OCO3,outcome,CRL-7250 [1],inactive
same,max response,HEK293,3.46%
same,max response,HaCat [2],-15.7%
same,outcome,KB-3-1,inactive
same,outcome,NIH3T3 [3],inactive
same,outcome,CRL-7250 [6],inactive
same,Potency,MCC-13,inactive
same,Potency,MCC-26,inactive
same,Potency,MKL-1,inactive
same,Potency,MKL-2,inactive
same,outcome,NIH3T3 [5],inactive
same,Potency,UISO,inactive
same,Potency,WaGa,inactive
NC1=NC(=O)N2CC12 (stereo not drawn),Potency,TAB113,inactive
same,Potency,CRL-7250 [1],11.8 µM (active)
same,Potency,HEK293,8.33 µM (active)
same,outcome,HaCat [2],inactive
same,max response,KB-3-1,6.64%
same,outcome,NIH3T3 [3],inactive
same,outcome,HACAT [4],inactive
same,Potency,MCC-13,inactive
same,Potency,MCC-26,inactive
same,Potency,MKL-1,inactive
same,outcome,NIH3T3 [5],inactive
COC(C)(C)CCCC(C)C/C=C/C(C)=C/C(=O)OC(C)C (stereo not drawn),Potency,TAB109,inactive
same,Potency,W2,10.7 µM (active)
same,max response,CRL-7250 [1],1.51%
same,max response,HEK293,3.25%
same,outcome,HaCat [2],inactive
same,max response,KB-3-1,3.28%
same,outcome,NIH3T3 [3],inactive
same,outcome,HACAT [4],inactive
same,Potency,MCC-13,inactive
same,Potency,MCC-26,inactive
same,Potency,MKL-1,inactive
same,Potency,MKL-2,inactive
same,outcome,NIH3T3 [5],inactive
same,Potency,UISO,inactive
same,Potency,WaGa,inactive
same,Potency,C33A,inactive
O=C(NCC1CCOCC1)c1cnc(Nc2ccc(Cl)cc2Cl)nc1C(F)(F)F,max response,CRL-7250 [1],4.29% and -22.6%
same,Potency,HEK293,8.2 µM (active)
same,max response,HEK293,-4.23%
same,max response,HaCat [2],-8.57% and -14.9%
same,max response,KB-3-1,-20.4%
same,outcome,KB-3-1,inactive
same,max response,NIH3T3 [3],-3.44% and -3.65%
same,Potency,MCC-13,inactive
same,Potency,MCC-26,inactive
same,Potency,MKL-1,inactive
same,Potency,MKL-2,inactive
same,Potency,UISO,inactive
same,Potency,WaGa,inactive
same,Potency,C33A,inactive
CC(N[C@H]1C[C@H]1c1ccccc1)c1ccc2c(c1)OCCO2 (stereo partly drawn),max response,CRL-7250 [1],1.35% and -26.3%
same,max response,HEK293,0.032% and -12.5%
same,outcome,HaCat [2],inactive
same,max response,KB-3-1,2.53% and -2.54%
same,max response,NIH3T3 [3],4.85% and -28.5%
same,outcome,HACAT [4],inactive
same,Potency,MCC-13,inactive
same,Potency,MCC-26,inactive
same,Potency,MKL-1,inactive
same,Potency,MKL-2,inactive
same,Potency,UISO,inactive
same,Potency,WaGa,inactive
same,Potency,C33A,inactive

# Reference: PubChem BioAssay (NCATS)
